The campaign covered roughly 330,000 compounds. About 1,400 (0.42%) were called active. Only a selection was taken, and actives are over-represented in it overall. Values without a mark were called inactive.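 How the source made its calls: active means plate passing quality check with inhibition over a set limit, or well fluorescence over plate mean plus 4 SD; inactive means the rest.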
Test: inhibitors of Candida efflux pumps in yeast, primary screen, S. cerevisiae, Nile Red, multiplex (AID 485275);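 further: Nile Red retained in pooled yeast measured as flow cytometry median fluorescence; 0% = buffer negative control and 100% = Enniatin B positive control; higher means more Nile Red kept so more efflux inhibition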
Settings: S. cerevisiae Candida pump triplex, at 10 µM, active compounds read high

Structure (SMILES)	inhibition
Cc1cc(C(=O)NC2CC(C)(C)Cc3c2cnn3-c2ccccc2)n[nH]1 (stereo unspecified)	0.03%
O=c1c2ccccc2oc2nc(C3CCCCC3)n(Cc3ccco3)c(=O)c12	-0.05%
CCOC(=O)N1CCN(C(=O)C2CCN(S(C)(=O)=O)CC2)CC1	-0.13%
COc1ccc(C2=NN(C(=O)c3ccccc3C(=O)O)C(c3ccccc3O)C2)cc1 (stereo unspecified)	-0.05%
CCCCN1C(=O)CCC(C(=O)O)C1c1ccc(OC)cc1 (stereo unspecified)	0.12%
CCN(CC(=O)Nc1c(F)cccc1F)C(=O)c1cnc(C)cn1	-0.12%
CC(C)(C)C1CCC(=NNC(=O)c2cc(-c3ccccc3)n[nH]2)CC1 (stereo unspecified)	0.31%
C[C@@H]1NC(=O)c2cc([N+](=O)[O-])cc(F)c2NCCC[C@@H](C(N)=O)NC(=O)[C@H](CC(N)=O)NC1=O	-0.03%
CC(C)N1CCC(N2CCN(Cc3cccnc3)CC2CCO)CC1 (stereo unspecified)	0.28%
CC(C)(C)OC(=O)N1CCC(C(=O)NNC(=O)c2ccc(Cl)cc2Cl)CC1	-0.04%
CC(/C=C/c1ccco1)=N/NC(=O)C1COc2ccccc2O1 (stereo unspecified)	0.12%
CCn1c(SC(C)C(=O)Nc2ccc(N3CCOCC3)cc2)nnc1-c1ccco1 (stereo unspecified)	0.21%
Cc1c(C(=O)NCCN2C(=O)S/C(=C\c3cccs3)C2=O)cccc1[N+](=O)[O-]	0.33%
COc1ccccc1/C=N/N1CCN(Cc2ccccc2Cl)CC1	-0.11%
CC1CCCCC1NC(=O)Cn1c(=O)cnc2ccccc21 (stereo unspecified)	-0.23%
CC(C)Cn1c(N)c(C(=O)COC(=O)C2CCCN2C(=O)c2cccs2)c(=O)n(C)c1=O (stereo unspecified)	0.07%
O=C(NC1CCCC1)C(=O)c1c[nH]c2ccccc12	-0.55%
N#C/C(=C/c1ccc(N2CCCCC2)o1)C(=O)NCCc1c[nH]c2ccccc12	-0.28%
C/C(=C\c1ccco1)CN1CCC(N2CCC(C(=O)N3CCOCC3)CC2)CC1	-0.13%

Structure (SMILES)	inhibition
Cc1ccc(-n2c(SCC(=O)Nc3ncc(Cl)cc3Cl)nc3ccccc32)cc1	0.75%
CCNc1c(NS(=O)(=O)c2ccc(C3CCCCC3)cc2)c(=O)oc2ccccc12	1.37% (active)
COc1cccc(NC(=O)CN(C)C(=O)Cc2ccc(Cl)cc2Cl)c1	-0.07%
CCCCN(C(=O)C(CCSC)N1C(=O)c2ccccc2C1=O)c1c(N)n(CCC)c(=O)[nH]c1=O (stereo unspecified)	-0.17%
Cc1ccc(/C=C(\C#N)C(=O)Nc2cccc3ncccc23)o1	6.65% (active)
CC(=O)Nc1ccc(S(=O)(=O)NC(C)C(=O)OCCOc2ccc(F)cc2)cc1 (stereo unspecified)	-0.06%
Cc1ccc(-n2c(C)cc(/C=N\NC(=O)CC(=O)NC(C)C)c2C)cc1	-0.13%
Cc1ccc(CN2CCN(Cc3cccc(C)n3)CC2CCO)cc1 (stereo unspecified)	-0.07%
CN(C)c1nc2n(c(=O)n1)CCO2	0.06%
CCCCN1C(=O)/C(=C2/C=CC=CN2C)SC1=S	0.04%
O=C(Cc1ccccc1)NCC1OCCc2ccccc21 (stereo unspecified)	0.87% (active)
C=CC[C@H](CC(=O)NCCO)C(=O)N[C@@H](COC(=O)[C@@H](CC=C)Cc1ccc(F)cc1)Cc1c[nH]c2ccccc12	-0.26%
COc1cccc(OC)c1C(=O)Nc1sc2c(c1C(N)=O)CCCC2	-0.23%
O=C(OCc1ccc(-c2ccccc2)cc1)c1cccc(O)c1	20.2% (active)
O=C(NCc1ccc2c(c1)OCO2)c1cc(F)c(F)cc1Cl	0.18%
O=C(Cn1c(COc2ccccc2)nc2ccccc21)Nc1cc(Cl)c(Cl)cc1Cl	0.72% (active)
Fc1ccccc1C(c1nnnn1Cc1ccc2c(c1)OCO2)N1CCN(Cc2ccccc2)CC1 (stereo unspecified)	-0.02%
COc1ccc(CCNS(=O)(=O)c2cn(C)nc2C)cc1	-0.02%
O=C(CN(c1cccc(Cl)c1)S(=O)(=O)c1ccccc1)NN=C1CCCC1	0.07%

Structure (SMILES)	inhibition
O=C(COc1ccc(/C=N/NC(=O)c2ccc(O)cc2)cc1)Nc1ccc([N+](=O)[O-])cc1	-0.1%
CSCCC(NC(=O)c1ccccc1)C(=O)N1CCCCCCC1 (stereo unspecified)	0.05%
CCOc1ccc(NC(=O)c2cccc3c2C(=O)N(CC2CCCO2)C3)cc1 (stereo unspecified)	0.06%
CN1C(=O)/C(=C/c2ccco2)SC1=Nc1cccc(C(=O)O)c1	-0.02%
O=C(NCc1ccc2c(c1)OCO2)C(=O)NCC1OCCN1S(=O)(=O)c1ccc(F)cc1 (stereo unspecified)	0.25%
C[n+]1ccc(/C=C/c2c[nH]c3ccccc23)cc1	2.57% (active)
CCOc1ccc(N2C(=O)CN(c3cccc4ccccc34)C2=S)cc1	-0.04%
COc1ccccc1/C=C/C=N/n1c(-c2ccc(Cl)cc2Cl)n[nH]c1=S	0.42% (active)
O=C(Cc1ccccc1Cl)N1CCN(c2ccccn2)CC1	-0.02%
CC(/C=C/c1ccccc1)=N\NC(=O)C1CC1(C)c1ccccc1 (stereo unspecified)	2.26% (active)
CCOC(=O)C1CCN(C(=O)CN2C(=O)NC(C)(c3ccc4cc(OC)ccc4c3)C2=O)CC1 (stereo unspecified)	-0.03%
Cc1nn(C)cc1N1C(=O)c2cccc3c(N)ccc(c23)C1=O	0.48% (active)
CCOC(=O)N1CCN(S(=O)(=O)c2ccc(C(=O)Nc3ccc(F)cc3F)cc2)CC1	-0.12%
Cc1noc(C)c1COc1ccc2ccc(=O)oc2c1	0.13%
NNC(=O)COc1ccc(C2SCCS2)cc1	0.52% (active)
CC(C)c1ccc2oc(=O)cc(CN3CCN(Cc4ccccc4)CC3)c2c1	-0.11%
O=C(NCc1nnc(SCC(=O)N2CCCCCC2)o1)c1ccc(F)cc1	-0.18%
Cc1ccc(C(=O)Nc2ccccc2-c2ccccc2)cc1S(=O)(=O)Nc1ccccc1	0.01%
